In the supplement of paper PMC10849652:
The full data set covers some 7,900 targets. This sample favours those with a hit. About 0.6% of all pairs of compound and target were hits. Unmarked numbers belong to inactive results.

Assays:
Assay in all cases: log2 fold change, soluble protein after heating vs DMSO (PISA); higher = thermal stabilisation; K562 cells, 10 uM, 30 min; active = over 0.2 and 3.5 SD of the protein, either way, in both replicates (recomputed)
erlotinib = compound: C#Cc1cccc(Nc2ncnc3cc(OCCOC)c(OCCOC)cc23)c1 [erlotinib]
How it was run: (§1)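 K562 cells (2×10^6 cells/mL) were treated with 10 μM compound for 30 min, and aliquots were heated for 3 min over 48°C-58°C. Pooled aliquots were extracted in PBS with 0.5% NP-40 at 4°C, and the supernatant after 21,000xg for 90 min was measured by TMTpro 16plex LC-MS/MS with channel sums equalised. Reported thermal stability, relative to control samples and from duplicates, is a log2 fold change.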

[1] = compound: C/C(=N\NC(=O)C1=CC(=CC=C1)S(=O)(=O)N2CCOCC2)/C3=C(C=CC(=C3)Cl)O
How it was run: as §1

[2] = compound: C1=CC(=C(C=C1Cl)C2=NC3=NC=CN=C3C(=N2)NC4=CC=NC=C4)F
How it was run: as §1

[3] = compound: C1=CC(=CC=C1C2=NC3=C(N2)C=C(C=C3)C(=O)N)OC4=CC=C(C=C4)Cl
How it was run: as §1

[4] = compound: C1=CC2=C(C=CC(=C2)/C=C\3/C(=O)NC(=NCC4=CC=CS4)S3)N=C1
How it was run: as §1

[5] = compound: C1=CC2=NC=CN=C2C=C1/C=C/3\C(=O)NC(=O)S3
How it was run: as §1

[6] = compound: C1=CC=C(C=C1)C2=NC(=C(N2)C3=CC=NC=C3)C4=CC(=C(C=C4)Cl)O
How it was run: as §1

[7] = compound: C1=CC=C2C(=C1)C3=NNC4=CC=CC(=C43)C2=O
How it was run: as §1

[8] = compound: C1CCN(C1)C(=O)NC2=CC=CC(=C2)NC3=NC=C(C(=N3)NCCC4=CN=CN4)Br
How it was run: as §1

[9] = compound: C1CN(CCC1(CC2=CC=C(C=C2)Cl)N)C3=NC=NC4=C3C=CN4
How it was run: as §1

IRAK-1-4 Inhibitor I = compound: C1COCCN1CCN2C3=CC=CC=C3N=C2NC(=O)C4=CC(=CC=C4)[N+](=O)[O-] [IRAK-1-4 Inhibitor I]
How it was run: as §1

ibrutinib = compound: C=CC(=O)N1CCC[C@@H](n2nc(-c3ccc(Oc4ccccc4)cc3)c3c(N)ncnc32)C1 [ibrutinib]
How it was run: as §1

[10] = compound: CC(=O)c1cnc2ccc(-c3cc(Cl)c(O)c(Cl)c3)nc2c1N[C@H]1CC[C@H](CN(C)C)CC1
How it was run: as §1

ralimetinib = compound: CC(C)(C)Cn1c(N)nc2ccc(-c3[nH]c(C(C)(C)C)nc3-c3ccc(F)cc3)nc21 [ralimetinib]
How it was run: as §1

[11] = compound: CC(C)(O)CC(=O)NCCn1ccc2ncnc(Nc3ccc(Oc4cccc(C(F)(F)F)c4)c(Cl)c3)c21
How it was run: as §1

[12] = compound: CC(C)C1=C2N=C(C=C(N2N=C1)NCC3=CC=CC=C3)NCCCCCCN
How it was run: as §1

[13] = compound: CC(C)C[C@@H](C=O)NC(=O)[C@H](CC(C)C)NC(=O)[C@H](CC(C)C)NC(=O)OCc1ccccc1
How it was run: as §1

pinometostat = compound: CC(C)N(C[C@H]1O[C@@H](n2cnc3c(N)ncnc32)[C@H](O)[C@@H]1O)[C@H]1C[C@@H](CCc2nc3cc(C(C)(C)C)ccc3[nH]2)C1 [pinometostat]
How it was run: as §1

[14] = compound: CC1=C(C(CC(=O)N1)C2=CC=C(C=C2)C(F)(F)F)C(=O)NC3=C(C=C4C(=C3)C=NN4)F
How it was run: as §1

[15] = compound: CC1=C(C2=C(C=C1)C(=O)C3=CC=CC=C3N2CCCN)C
How it was run: as §1

Sequence of UniProt O14578 (O14578 whole entry, looked up): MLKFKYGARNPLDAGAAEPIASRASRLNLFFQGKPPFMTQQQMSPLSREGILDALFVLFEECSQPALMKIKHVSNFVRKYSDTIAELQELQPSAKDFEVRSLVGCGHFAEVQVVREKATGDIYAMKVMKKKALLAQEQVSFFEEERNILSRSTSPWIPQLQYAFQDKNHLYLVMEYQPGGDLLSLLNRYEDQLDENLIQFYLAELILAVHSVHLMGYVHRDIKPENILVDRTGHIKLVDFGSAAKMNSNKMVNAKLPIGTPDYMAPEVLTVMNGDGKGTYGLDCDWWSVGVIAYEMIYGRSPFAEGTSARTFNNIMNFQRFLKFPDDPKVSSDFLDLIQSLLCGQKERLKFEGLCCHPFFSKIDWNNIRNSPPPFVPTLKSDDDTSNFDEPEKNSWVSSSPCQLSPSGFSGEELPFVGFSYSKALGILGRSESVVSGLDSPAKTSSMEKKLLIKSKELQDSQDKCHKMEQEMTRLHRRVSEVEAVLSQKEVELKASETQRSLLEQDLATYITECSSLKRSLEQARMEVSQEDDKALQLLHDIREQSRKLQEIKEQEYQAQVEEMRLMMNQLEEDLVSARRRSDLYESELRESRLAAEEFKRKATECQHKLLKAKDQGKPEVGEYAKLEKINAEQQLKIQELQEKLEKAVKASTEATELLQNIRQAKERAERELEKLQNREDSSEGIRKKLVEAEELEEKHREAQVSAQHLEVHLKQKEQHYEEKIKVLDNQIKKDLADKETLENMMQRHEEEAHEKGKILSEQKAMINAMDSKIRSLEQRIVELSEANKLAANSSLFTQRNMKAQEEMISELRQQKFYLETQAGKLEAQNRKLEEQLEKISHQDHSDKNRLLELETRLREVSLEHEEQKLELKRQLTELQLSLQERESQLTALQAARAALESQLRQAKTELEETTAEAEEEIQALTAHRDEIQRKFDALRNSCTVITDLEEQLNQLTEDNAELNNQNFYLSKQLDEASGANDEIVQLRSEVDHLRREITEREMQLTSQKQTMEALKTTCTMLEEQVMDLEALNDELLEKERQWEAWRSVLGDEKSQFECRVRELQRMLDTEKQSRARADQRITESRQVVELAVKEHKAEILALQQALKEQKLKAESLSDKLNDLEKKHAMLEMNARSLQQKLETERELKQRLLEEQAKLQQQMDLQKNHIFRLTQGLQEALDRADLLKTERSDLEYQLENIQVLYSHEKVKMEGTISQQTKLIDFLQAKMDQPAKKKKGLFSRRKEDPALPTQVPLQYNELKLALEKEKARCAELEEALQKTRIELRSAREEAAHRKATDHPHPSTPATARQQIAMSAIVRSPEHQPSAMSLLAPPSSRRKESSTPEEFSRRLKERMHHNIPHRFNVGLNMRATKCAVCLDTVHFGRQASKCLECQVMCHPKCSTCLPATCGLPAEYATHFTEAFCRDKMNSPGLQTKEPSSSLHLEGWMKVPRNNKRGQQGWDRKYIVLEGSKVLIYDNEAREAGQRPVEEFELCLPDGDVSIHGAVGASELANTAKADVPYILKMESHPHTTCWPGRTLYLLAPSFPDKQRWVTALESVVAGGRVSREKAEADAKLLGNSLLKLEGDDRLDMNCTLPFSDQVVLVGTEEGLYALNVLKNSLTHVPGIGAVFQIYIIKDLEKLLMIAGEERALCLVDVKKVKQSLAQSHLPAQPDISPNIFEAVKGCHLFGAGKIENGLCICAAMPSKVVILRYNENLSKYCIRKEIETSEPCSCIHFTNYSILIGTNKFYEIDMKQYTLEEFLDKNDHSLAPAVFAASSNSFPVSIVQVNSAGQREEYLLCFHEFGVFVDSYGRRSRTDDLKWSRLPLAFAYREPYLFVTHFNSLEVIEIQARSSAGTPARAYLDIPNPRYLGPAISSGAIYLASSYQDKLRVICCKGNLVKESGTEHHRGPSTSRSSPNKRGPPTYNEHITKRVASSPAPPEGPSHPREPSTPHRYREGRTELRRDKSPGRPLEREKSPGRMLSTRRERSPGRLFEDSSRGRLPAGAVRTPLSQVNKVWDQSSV
Sequence of UniProt Q00536 (Q00536 whole entry, looked up): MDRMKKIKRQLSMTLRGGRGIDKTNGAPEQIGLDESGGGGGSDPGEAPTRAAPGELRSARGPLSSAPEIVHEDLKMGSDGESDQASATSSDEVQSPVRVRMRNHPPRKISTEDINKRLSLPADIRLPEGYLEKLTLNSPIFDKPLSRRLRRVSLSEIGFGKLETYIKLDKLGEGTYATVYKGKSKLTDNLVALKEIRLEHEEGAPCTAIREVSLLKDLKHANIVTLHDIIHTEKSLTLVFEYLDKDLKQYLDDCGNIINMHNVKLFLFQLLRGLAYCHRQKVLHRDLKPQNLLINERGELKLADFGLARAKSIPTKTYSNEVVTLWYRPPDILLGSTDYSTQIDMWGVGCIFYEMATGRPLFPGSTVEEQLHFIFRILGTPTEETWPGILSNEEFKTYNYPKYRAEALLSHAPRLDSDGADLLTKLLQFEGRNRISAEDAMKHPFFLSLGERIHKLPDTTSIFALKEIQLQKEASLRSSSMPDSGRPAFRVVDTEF
Sequence of UniProt P41240 (P41240 whole entry, looked up): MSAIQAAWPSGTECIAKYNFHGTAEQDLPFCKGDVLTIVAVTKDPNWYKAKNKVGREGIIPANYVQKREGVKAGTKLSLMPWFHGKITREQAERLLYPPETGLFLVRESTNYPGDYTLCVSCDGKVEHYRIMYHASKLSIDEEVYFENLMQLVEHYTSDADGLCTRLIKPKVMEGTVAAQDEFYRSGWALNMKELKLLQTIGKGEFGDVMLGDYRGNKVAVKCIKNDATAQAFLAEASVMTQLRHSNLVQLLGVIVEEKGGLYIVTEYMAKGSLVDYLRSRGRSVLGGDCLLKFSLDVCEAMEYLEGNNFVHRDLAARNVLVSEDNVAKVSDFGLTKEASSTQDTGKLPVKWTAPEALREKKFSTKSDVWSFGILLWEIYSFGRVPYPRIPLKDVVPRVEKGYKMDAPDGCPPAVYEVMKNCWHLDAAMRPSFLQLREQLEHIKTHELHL
Sequence of UniProt P23786 (P23786 whole entry, looked up): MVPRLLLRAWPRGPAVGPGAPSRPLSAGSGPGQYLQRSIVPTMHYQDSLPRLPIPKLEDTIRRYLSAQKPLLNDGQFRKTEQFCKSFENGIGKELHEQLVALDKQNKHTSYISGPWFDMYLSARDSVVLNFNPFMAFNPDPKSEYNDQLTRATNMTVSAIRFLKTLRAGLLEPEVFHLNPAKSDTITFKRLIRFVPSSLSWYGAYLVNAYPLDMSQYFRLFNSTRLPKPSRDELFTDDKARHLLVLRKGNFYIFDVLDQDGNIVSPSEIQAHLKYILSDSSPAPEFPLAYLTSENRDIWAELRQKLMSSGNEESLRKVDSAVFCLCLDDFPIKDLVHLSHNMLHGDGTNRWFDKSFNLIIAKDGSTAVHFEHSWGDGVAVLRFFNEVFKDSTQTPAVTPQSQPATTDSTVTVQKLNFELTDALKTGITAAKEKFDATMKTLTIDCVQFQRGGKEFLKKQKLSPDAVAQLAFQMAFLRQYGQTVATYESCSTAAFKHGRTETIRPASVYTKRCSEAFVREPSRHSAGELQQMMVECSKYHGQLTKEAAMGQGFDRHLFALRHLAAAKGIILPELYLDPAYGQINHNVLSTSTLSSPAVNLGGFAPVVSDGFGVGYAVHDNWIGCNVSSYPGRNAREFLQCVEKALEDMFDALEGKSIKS
Sequence of UniProt Q13901 (Q13901 whole entry, looked up): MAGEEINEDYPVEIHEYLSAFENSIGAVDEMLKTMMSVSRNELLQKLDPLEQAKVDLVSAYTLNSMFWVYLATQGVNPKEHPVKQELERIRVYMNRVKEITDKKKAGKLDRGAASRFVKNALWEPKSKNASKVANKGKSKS
Sequence of UniProt Q96JB5 (Q96JB5 whole entry, looked up): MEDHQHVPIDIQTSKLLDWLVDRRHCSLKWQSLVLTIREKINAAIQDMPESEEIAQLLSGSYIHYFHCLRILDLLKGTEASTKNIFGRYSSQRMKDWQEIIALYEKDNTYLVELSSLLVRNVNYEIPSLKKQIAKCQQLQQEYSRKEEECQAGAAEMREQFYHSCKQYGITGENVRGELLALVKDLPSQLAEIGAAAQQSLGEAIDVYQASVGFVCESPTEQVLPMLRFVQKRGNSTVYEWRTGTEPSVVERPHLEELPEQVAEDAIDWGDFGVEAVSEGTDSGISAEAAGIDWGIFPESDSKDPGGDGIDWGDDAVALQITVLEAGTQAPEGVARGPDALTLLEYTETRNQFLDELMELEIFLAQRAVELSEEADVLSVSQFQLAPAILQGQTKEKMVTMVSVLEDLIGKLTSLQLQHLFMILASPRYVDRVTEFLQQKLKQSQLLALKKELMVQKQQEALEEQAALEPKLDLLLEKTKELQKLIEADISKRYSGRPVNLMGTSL
Sequence of UniProt Q5T6V5 (Q5T6V5 whole entry, looked up): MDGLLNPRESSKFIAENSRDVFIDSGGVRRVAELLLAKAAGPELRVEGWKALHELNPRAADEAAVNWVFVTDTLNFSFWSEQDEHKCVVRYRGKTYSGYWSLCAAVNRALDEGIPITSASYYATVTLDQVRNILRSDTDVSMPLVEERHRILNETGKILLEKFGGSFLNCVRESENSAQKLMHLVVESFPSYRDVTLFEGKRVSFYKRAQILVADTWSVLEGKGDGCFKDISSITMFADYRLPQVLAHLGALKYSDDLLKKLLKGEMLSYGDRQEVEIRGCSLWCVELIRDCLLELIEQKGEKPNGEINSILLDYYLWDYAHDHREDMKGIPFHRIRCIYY

Row | Target | log2 fold change (erlotinib) | log2 fold change [1] | log2 fold change [2] | log2 fold change [3] | log2 fold change [4] | log2 fold change [5] | log2 fold change [6] | log2 fold change [7] | log2 fold change [8] | log2 fold change [9] | log2 fold change (IRAK-1-4 Inhibitor I) | log2 fold change (ibrutinib) | log2 fold change [10] | log2 fold change (ralimetinib) | log2 fold change [11] | log2 fold change [12] | log2 fold change [13] | log2 fold change (pinometostat) | log2 fold change [14] | log2 fold change [15]
1 | CIT isoform 4 (UniProt O14578) | -0.015 | 0.045 | -0.044 | 0 | -0.176 | 0.13 | -0.027 | -0.002 | -0.037 | 0.021 | -0.013 | -0.057 | -0.462 (active) | -0.008 | -0.077 | -0.021 | 0.045 | -0.005 | 0.045 | 0.118
2 | CDK16 isoform 2 (UniProt Q00536) | -0.072 | -0.025 | -0.023 | -0.07 | 0.043 | -0.016 | -0.024 | 0.121 | 0.139 | -0.029 | -0.029 | -0.018 | 0.843 (active) | 0.05 | -0.031 | 0.069 | 0.059 | 0.016 | -0.03 | 0.025
3 | CSK (UniProt P41240) | 0.023 | 0.031 | -0.038 | 0.005 | 0.056 | -0.022 | 0.024 | -0.02 | -0.034 | -0.05 | -0.016 | 0.074 | 0.111 | 0.011 | -0.034 | -0.131 | 0.031 | 0 | -0.016 | -0.011
4 | C1D (UniProt Q13901) | 0.022 | -0.078 | -0.01 | -0.011 | -0.246 | 0.068 | -0.071 | -0.044 | -0.019 | -0.1 | 0.013 | -0.041 | -0.081 | 0.016 | -0.047 | 0.072 | 0.055 | -0.081 | 0.084 | -0.004
5 | CHD4 isoform 2 (UniProt Q14839) | 0.042 | 0.103 | -0.011 | -0.007 | 0.029 | 0.034 | 0.044 | -0.08 | -0.047 | -0.1 | -0.198 | -0.106 | -0.215 | 0.112 | -0.067 | -0.313 (active) | 0.045 | 0.07 | 0.013 | -0.057
6 | C9orf64 (UniProt Q5T6V5) | 0.046 | 0.142 | 0.009 | 0.065 | 0.117 | 0.017 | 0.054 | -0.037 | -0.001 | -0.039 | -0.041 | -0.03 | -0.019 | -0.018 | -0.181 | -0.288 | 0.012 | 0.053 | 0.02 | -0.097
7 | CDK5RAP3 isoform 4 (UniProt Q96JB5) | 0.089 | 0.027 | 0.042 | -0.017 | 0.01 | 0.023 | 0.033 | 0.041 | -0.003 | -0.068 | -0.051 | -0.068 | -0.005 | -0.015 | -0.062 | -0.056 | -0.002 | 0.017 | -0.031 | 0.009
8 | CPT2 (UniProt P23786) | -0.096 | -0.087 | 0.068 | 0.636 | 0.07 | 0.076 | 0.163 | 0.066 | 0.004 | 0.23 | 0.101 | 0.095 | 0.201 | -0.079 | -0.704 (active) | -0.488 | 0.16 | -0.145 | -0.051 | 0.256
